AI-2 QS mod: modulates the Vibrio harveyi AI-2 quorum sensing system; 300,000 compounds, 0.4% hits; activity change, % at 7.5 µM; Vibrio harveyi JMH597 AI-2 luminescence/OD600 ratio, 9 h; stronger effect = lower value; strain lacks LuxN and CqsS sensors; 0 = neutral-control median; in the data active = activity change below about -75%, passing the limit was not always enough; inconclusive = no clear call, values can overlap the other calls;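 note: luminescence divided by OD600 gain over 9 h not by final OD600 alone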
SUMO Mot1 rescue: SUMOylation pathway inhibition by Mot1-301 growth rescue. S. cerevisiae Mot1-301 growth rescue, ATP luminescence, 38.5C; percent above DMSO median, 100 means doubled. growth rescue, % at 18.8 µM. 320,000 compounds, 1% hits. AID 2716;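 active = every valid replicate shows activation above 250% relative to neutral control wells; inactive = the rest, any valid replicate at or below 250%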;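 note: OY570 slx delta 5 strain wells were the positive control but not used for scaling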
HIF activator: HIF pathway transcriptional activation. U2OS HRE-luciferase reporter, luminescence; normalized: DMSO 0%, desferrioxamine 100%. AID 1910. activation, % at 7.5 µM (by protocol). 300,000 compounds, 0.32% hits;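 active = mean activation of at least 10% of the iron chelator positive control signal, with at least half of replicates also reaching 10%; inconclusive = mean and replicate majority disagree about reaching 10%; inactive = mean and most replicates under 10%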
ALR inh: inhibitors of human sulfhydryl oxidase ALR; P55789; purified ALR, DTT oxidation, H2O2 HRP-luminol luminescence; inhibition, % (test concentration not listed); 290,000 compounds, 3.8% hits;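 active = mean replicate inhibition above about 79%, with every replicate also reaching it, limit read from the data; inconclusive = only one of the two criteria met; inactive = mean below limit and not every replicate reaching it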
Target sequence (P55789 whole entry, looked up): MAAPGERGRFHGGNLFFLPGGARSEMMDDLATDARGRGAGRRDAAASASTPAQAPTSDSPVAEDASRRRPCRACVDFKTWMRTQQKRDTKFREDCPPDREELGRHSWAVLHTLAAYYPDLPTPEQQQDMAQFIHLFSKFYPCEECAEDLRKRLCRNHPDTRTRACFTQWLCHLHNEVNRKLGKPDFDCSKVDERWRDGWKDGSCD
Mot1 SUMO dose: yeast SUMO pathway inhibition in dose response | growth activity, percent, % at 42 µM | AID 493004 | shares compounds with SUMO Mot1 rescue | 2,300 tested, under 10 active | S. cerevisiae Mot1-301 galactose growth, ATP luminescence, 24 h; -100 = growth of slx-deleted rescue strain;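 active = Signal drops as the depositor expects, and the fitted half-maximal dose is no more than ten times the top valid tested dose; inconclusive = Poor fit, or a flat curve whose signal drops by 30% to 70%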;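 note: more negative values mean stronger growth rescue toward the control strain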
* marks the source's active call; other numbers are inactive results. Sampled rows, rich in hits. Any-hit rate of the full collection: about 4.8%.

Cc1c(C(=O)Nc2cccc(F)c2)cnn1-c1ccccc1 was read as AI-2 QS mod 5, SUMO Mot1 rescue 805*, HIF activator -6, ALR inh 2 and Mot1 SUMO dose -1.
Screening COc1ccc2oc(C(=O)Nc3nc(C)cs3)c(C)c2c1 returned SUMO Mot1 rescue -4 and ALR inh -5.
For c1ccc(-c2nc(N3CCOCC3)c3ccccc3n2)nc1 the results were AI-2 QS mod 9, SUMO Mot1 rescue 481*, HIF activator 0, ALR inh 4 and Mot1 SUMO dose -1.
Screening O=C(NCc1ccccc1Cl)c1ccc2c(c1)OCO2 returned AI-2 QS mod -3, SUMO Mot1 rescue 650*, HIF activator 0, ALR inh -3 and Mot1 SUMO dose -1.
For Cc1ccc(-c2nnc(-c3ccccc3)c(-c3ccccc3)n2)cc1 the results were AI-2 QS mod 14, SUMO Mot1 rescue 4 and HIF activator 1.
`Cc1ccccc1CNC(=O)CCn1nc(C)c2c(C)n(-c3ccccc3)nc2c1=O` gave AI-2 QS mod 15, SUMO Mot1 rescue 0, HIF activator 0 and ALR inh 0.
CC1CCN(c2ccc3c(c2)S(=O)(=O)c2cccc(C(=O)NC4CCCCC4)c2C3=O)CC1 was read as SUMO Mot1 rescue 1 and ALR inh 2.
CCOC(=O)N1CCN(Cc2nc(N)nc(Nc3ccc(Cl)cc3)n2)CC1 was read as AI-2 QS mod 1, HIF activator 2 and ALR inh 15.
For O=C(COc1cnc2ccccc2n1)NCCC1=CCCCC1 the results were AI-2 QS mod -10, SUMO Mot1 rescue active, HIF activator -1, ALR inh -6 and Mot1 SUMO dose -1.
COc1cccc(NC(=O)n2ncc3c(C)cccc32)c1 was read as AI-2 QS mod 8, SUMO Mot1 rescue -7, HIF activator -2 and ALR inh -5.
For COc1ccccc1CNC(=O)CCC(=O)Nc1nnc(C)s1 the results were AI-2 QS mod 23, SUMO Mot1 rescue -8, HIF activator 0 and ALR inh 17.
COc1ccccc1CNC(=O)C1CCC(CNS(=O)(=O)c2ccc(C)cc2)CC1 (configuration not stated) was read as AI-2 QS mod -2, SUMO Mot1 rescue 625*, HIF activator -9, ALR inh 0 and Mot1 SUMO dose 0.
Screening CC(NC(=O)COC(=O)COc1cccc2c1OC(C)(C)C2)c1ccccc1 (configuration not stated) returned AI-2 QS mod 8, SUMO Mot1 rescue 8, HIF activator -2 and ALR inh 0.
O=C(c1ccc(Cl)cc1)N1CCCC(C(=O)N2CCN(c3ccccc3)CC2)C1 (configuration not stated) was read as AI-2 QS mod 5, SUMO Mot1 rescue -16, HIF activator 0 and ALR inh 57.
For COc1ccc(CN2C(=O)c3ccc(C(=O)O)cc3C2=O)cc1 the results were AI-2 QS mod 44, SUMO Mot1 rescue 116, HIF activator 0 and ALR inh -5.
`CC1CN(C(=O)c2cc([N+](=O)[O-])cc([N+](=O)[O-])c2)CC(C)O1` (configuration not stated) gave AI-2 QS mod 29, SUMO Mot1 rescue active, HIF activator -1, ALR inh -19 and Mot1 SUMO dose 1.
`COc1ccc(CCNC(=O)COC(=O)Cc2c[nH]c3ccccc23)cc1OC` gave SUMO Mot1 rescue 0 and ALR inh 0.
Screening CCCc1c(C(=O)N/N=C(/C)c2ccncc2)nnn1-c1nonc1N returned AI-2 QS mod 3, SUMO Mot1 rescue 14, HIF activator -2 and ALR inh -4.
`N#CC1=C(N)NC(SCc2ccc(Br)cc2)=C(C#N)C12CCCCC2` gave AI-2 QS mod 9, SUMO Mot1 rescue 40, HIF activator 0 and ALR inh -20.
Screening O=C(c1cc(Cl)nc2ccccc12)N(Cc1nnc(-c2ccccc2Cl)o1)C1CC1 returned AI-2 QS mod 11, SUMO Mot1 rescue -4 and HIF activator 0.
`O=C1NC2(CCCCO2)CO1` (configuration not stated) gave AI-2 QS mod 14, SUMO Mot1 rescue 661*, HIF activator -3, ALR inh 3 and Mot1 SUMO dose 0.
`CCOc1cc(S(=O)(=O)NCc2ccc3c(c2)OCO3)c(C)cc1C` gave AI-2 QS mod 2, SUMO Mot1 rescue 701*, HIF activator 0, ALR inh -18 and Mot1 SUMO dose 0.
CCc1nnc(NC(=O)c2cccc(S(=O)(=O)N3CCN(c4ccccc4)CC3)c2)s1 was read as AI-2 QS mod 4, SUMO Mot1 rescue 572*, HIF activator 1, ALR inh -2 and Mot1 SUMO dose 0.
For COc1ccc(C(=O)CC(c2ccccc2)S(=O)(=O)c2ccc(C)cc2)cc1 (configuration not stated) the results were AI-2 QS mod 14, SUMO Mot1 rescue -2, HIF activator 2 and ALR inh -1.
Screening CCCCN1CC(O)=C(c2nc(-c3ccc(Br)cc3)cs2)C1=N returned AI-2 QS mod 30, SUMO Mot1 rescue 237, HIF activator 0 and ALR inh -3.
`Cc1ccc(C(=O)CN(CCC(=O)O)C(=O)c2ccncc2)cc1` gave SUMO Mot1 rescue 5 and ALR inh -1.
For N/C(=N\OC(=O)CCC1CCCC1)c1ccc([N+](=O)[O-])cc1 the results were AI-2 QS mod 23, SUMO Mot1 rescue 597*, HIF activator 1, ALR inh 1 and Mot1 SUMO dose -1.
CC(C)c1ccccc1NC(=O)CSc1n[nH]c(=O)n1C1CC1 was read as SUMO Mot1 rescue -4 and ALR inh 0.
Cc1sc2ncnc(Nc3ccccc3)c2c1C was read as AI-2 QS mod 17, SUMO Mot1 rescue 371*, HIF activator 2, ALR inh -2 and Mot1 SUMO dose 0.
Screening CN(C(=O)COC(=O)c1cc2ccccc2cc1O)c1c(N)n(Cc2ccccc2)c(=O)[nH]c1=O returned SUMO Mot1 rescue 427*, HIF activator 0, ALR inh -22 and Mot1 SUMO dose 0.
CCN1C(=O)[C@H]2[C@@H](c3ccc(-c4ccc(OC)cc4)cc3)N3CCC[C@@]3(C(=O)OC)[C@H]2C1=O was read as AI-2 QS mod 2, SUMO Mot1 rescue -5, HIF activator 1 and ALR inh 1.
Cc1ccc(-c2nc(-c3cccnc3)sc2CC(=O)O)cc1 was read as AI-2 QS mod 24, SUMO Mot1 rescue 885*, HIF activator 0, ALR inh 99* and Mot1 SUMO dose 0.
For Cc1ccc(C(=O)Nc2cccc(NC(=O)CN3CCCCC3)c2)cc1 the results were AI-2 QS mod -6, SUMO Mot1 rescue -6, HIF activator 1 and ALR inh 13.
